From PubChem BioAssay

Assay: calcein-AM signal in unstimulated myeloma cells – cell-based, calcein-AM fluorescence, 48 h, PK04 Diversity Set, profiling panel (AID 1166);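 further: cells grown under basal conditions without added stimulus; test concentration not given here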
Conditions: RPMI8226 myeloma viability, higher = more signal

Q: Which z-score does the source give for `C=C(CCCC)/C(=C/C[C@@H](OC(=O)c1ccncc1)c1ccccc1OCCO)c1cnc2ccccc2c1` here?
A: -2

Q: For `[N-]=[N+]=Nc1ccccc1C[C@]1(C(=O)N2CCOCC2)N=C(c2ccc(OCCCO)cc2)O[C@H]1c1ccccc1`, which z-score is on record?
A: -0.911

Q: For `CCCNC(=O)[C@@H]1c2ccccc2C(=O)N(C(C)C)[C@H]1c1ccc(CO)cc1`, which z-score is on record?
A: -0.34

Q: With `O=C1O[C@H](c2ccccc2)[C@H](c2ccccc2)N2[C@H]1[C@@H](C(=O)Nc1nc3ccccc3s1)[C@]1(C(=O)Nc3ccc(C#CC4(O)CCCCCC4)cc31)[C@H]2c1ccccc1OCCO` as the molecule, how does the z-score read?
A: -4.15

Q: For `O=C1OCC=C[C@H]2OC34C=CCN(Cn5nnc6ccccc65)C(=O)[C@H]3N(CCCO)C(=O)[C@@H]4[C@@H]12` (stereo partly specified), which z-score is on record?
A: 0.0897

Q: With `COC(=O)[C@@]1(Cc2ccccc2)[C@H]2c3cc(C(=O)N(C)C)n(Cc4c(CO)[nH]cc(C)c4=O)c3C[C@H]2CN1C(=O)c1ccccc1` as the molecule, how does the z-score read?
A: -0.247

Q: Which z-score does the source give for `COC(=O)[C@@]1(Cc2ccc(OC)cc2)[C@H]2c3cc(C(=O)N(C)C)n(Cc4ccc(Cl)c(C(F)(F)F)c4)c3C[C@H]2CN1C(=O)c1ccccc1` here?
A: -2.39

Q: Which z-score does the source give for `C=CCNC(=O)[C@H]1[C@@H]2C(=O)O[C@@H](c3ccccc3)[C@@H](c3ccccc3)N2[C@@H](c2ccc(O)cc2)[C@]12C(=O)N(C(=O)OCCOC)c1ccccc12` here?
A: -1.66

Q: Which z-score does the source give for `CCCCCCCCCCC(O)C1C=CC2C(=O)N(C)C(=O)C2N1NC(=O)OC(C)(C)C` (stereo unspecified) here?
A: -4.14

Q: For `NC(N)=NCCCn1cc(CNC(=O)[C@@H](N)Cc2ccccc2)nn1`, which z-score is on record?
A: -1.23

Q: With `CCOC(=O)C1CCCCN1` (stereo unspecified) as the molecule, how does the z-score read?
A: 0.166
